Screening data (PubChem BioAssay)
MITF TRPM1 HTS: MITF TRPM1 promoter activation in melanoma cells | SK-MEL-5 TRPM1-promoter luciferase, 24 h; % of positive control, neutral wells = 0 | activation, % at 12.5 µM | 300,000 tested, 0.75% active | AID 588334;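 active means mean activation of at least 80% with every replicate also reaching 80%; inconclusive means mean reaches 80% but some replicate falls short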
PfHsp90 yeast 2: reduces growth (ATP signal) of yeast expressing P. falciparum Hsp90; S. cerevisiae expressing PfHsp90, BacTiter-Glo ATP, 48 h; yeast lacking PDR1 and PDR3 efflux regulators; inhibition, % at 9.4 µM; 310,000 tested, 0.32% active; AID 504621;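 active means every replicate shows inhibition above about 80%, whatever the replicate mean, limit read from the data; inconclusive means mean inhibition reaches the set limit but some replicate falls short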
MITF TRPM1 inh: MITF TRPM1 promoter inhibition in SK-MEL-5 cells; SK-MEL-5 TRPM1 promoter luciferase, 24 h; inhibition, % at 12.5 µM; 330,000 tested, 0.83% active; AID 488899;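 active means mean inhibition across replicates of 60% or more, whatever share of single replicates reaches that level; inconclusive means some that reach 60%, reason not given; inactive means mean inhibition across replicates below 60%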
NSD2 HMT inh: blocks human histone methyltransferase NSD2; inhibition, % at 12.5 µM; O96028; NSD2 peptide methylation, AlphaScreen, 120 min; 310,000 tested, 0.54% active; in the data active means inhibition above about 50%
N-glyco inh: N-linked glycosylation inhibition; D54 ERlucT glycosylation luciferase reporter, 24 h; percent of 100 nM tunicamycin response; reporter increase, % at 12.5 µM; 360,000 tested, 0.23% active; AID 588692;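 active means mean luciferase reporter signal, scaled so untreated is 0 and the glycosylation-blocking control 100, at or above a set limit in every replicate; inconclusive means mean reaches the limit but not every replicate does; inactive means mean below the limit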;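 further: luciferase carries N-glycosylation sites so blocking glycosylation raises the light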
Wnt act: activates Wnt/beta-catenin signaling in a reporter cell assay; activator, plate reader; activation, % at 9.35 µM; 300,000 tested, 1.2% active; in the data active means activation above about 30%, passing the limit was not always enough; inconclusive means no clear call, values can overlap the other calls
AlphaScreen art: counter-screen for NSD2 inhibitors: AlphaScreen artifacts. shares compounds with NSD2 HMT inh. AlphaScreen artifact counterscreen, preloaded methylated H4 peptide. AC35, µM (highest dose often 10 µM). 1,500 tested, 9.4% active. AID 1053174; call rule not given here
Each line names hits and unclear results; the compound was inactive in the other large screens (follow-up assays come after a bar, where shown). An excerpt weighted towards active compounds, which were near 2.9% of everything screened.

CN(C)/C=C/C(=O)c1ccccc1	none
CCn1nc(C)c(/C=N/NC(=O)c2ccc3c(c2)c(C)c(C)n3Cc2ccccc2)c1C	none (no result: Wnt act)
O=C(CSc1ccc(-c2cccnc2)nn1)N1CCCC1	NSD2 HMT inh 52.5 | AlphaScreen art inactive
COc1ccc(C2=Nn3c(nnc3-c3ccccc3C(F)(F)F)SC2)cc1OC1CCOC1 (stereo unspecified)	none (no result: NSD2 HMT inh)
COC(=O)c1c(NC(=O)C(C)C)sc(C(=O)N2CCOCC2)c1C	NSD2 HMT inh 104.9 | AlphaScreen art inactive
CCN(CC)CCNc1cc(C)nc2c1C(=O)C(=O)C=C2N1CCCCC1	NSD2 HMT inh 117.9 | AlphaScreen art inactive
C=CCN(CC=C)C(=S)Nc1ccc2nsnc2c1	NSD2 HMT inh 103.9 | AlphaScreen art inactive
CCOC(=O)c1cc(-c2ccc(F)cc2)nc2c1c(=O)[nH]c(=O)n2Cc1ccccc1	NSD2 HMT inh 86.0 | AlphaScreen art inactive
O=C(NC1=NCCS1)c1csc2ccccc12	NSD2 HMT inh 70.3 (no result: Wnt act) | AlphaScreen art inactive
CCc1noc(C)c1C(=O)Nc1nc2ccc(F)cc2s1	none
CC(C)c1ccc(S(=O)(=O)N2CCN(CC(=O)Nc3ccc(Cl)cc3F)CC2)cc1	NSD2 HMT inh 120.4 | AlphaScreen art inactive
CCOc1cccc(=O)c2c(C)n(-c3ccc(C(=O)O)cc3)c(C)c12	NSD2 HMT inh 92.8 | AlphaScreen art inactive
CCSc1nnc(NC(=O)[C@@H](NC(=O)c2ccccc2F)C(C)C)s1	none
CCCCn1c(SC(C)C(=O)c2ccc(OC)cc2)nc2cc(S(N)(=O)=O)ccc21 (stereo unspecified)	none (no result: Wnt act)
CCc1ccc(S(=O)(=O)/N=C2\C=C(Nc3cccc(C(=O)O)c3)C(=O)c3ccccc32)cc1	NSD2 HMT inh 132.3 | AlphaScreen art 9.25µM
O=[N+]([O-])c1ccc(-c2nc(C(Cl)Cl)c3ccccc3n2)cc1	MITF TRPM1 inh 66 (no result: MITF TRPM1 HTS)
CCCCN(CC)CCNC(=O)Cn1cc2c(n1)-c1c(oc(C(=O)N3CCCC3)c1C)CC2	none
Cc1cc(C)nc(NS(=O)(=O)c2ccc(-n3cccc3)cc2)n1	NSD2 HMT inh 72.7 (no result: MITF TRPM1 HTS, PfHsp90 yeast 2) | AlphaScreen art inactive
O=C(NCCC(=O)N1CCc2ccccc21)c1ccco1	NSD2 HMT inh 67.7 | AlphaScreen art inactive
CC(C)(C)c1ccc(-c2nnc(SCC(=O)Nc3ccccc3-c3ccccc3)n2Cc2ccco2)cc1	none (no result: MITF TRPM1 HTS, PfHsp90 yeast 2, MITF TRPM1 inh, N-glyco inh, Wnt act)
CCn1ccnc1CN(C)C(=O)CCc1nnc(CCCc2ccccc2)o1	none
CN(C)S(=O)(=O)c1ccc(NC(=O)CCNC(=O)c2ccco2)cc1	NSD2 HMT inh 58.5 | AlphaScreen art inactive
O=C(CCNS(=O)(=O)c1ccc(Br)cc1)Nc1cccc(F)c1	none (no result: MITF TRPM1 HTS)
Cc1cc(NC(=O)/C=C/c2ccccc2Cl)no1	none (no result: Wnt act)
CCc1ccc(NC(=O)CSCc2nc(N)nc(Nc3ccccc3CC)n2)cc1	none
O=C(CCCN1C(=O)/C(=C\c2ccco2)SC1=S)Nc1ccc(O)cc1C(=O)O	NSD2 HMT inh 103.6 | AlphaScreen art inactive
CC(=O)Nc1cccc(-c2nc3ccccc3o2)c1	none (no result: MITF TRPM1 HTS)
CCOc1ccc(NC(=S)Nc2ccc3nsnc3c2)cc1	NSD2 HMT inh 135.5 (no result: Wnt act) | AlphaScreen art inactive
CCCN(CCC)CCCNC(=O)c1ccc(CS(=O)(=O)c2c(Cl)cccc2Cl)o1	NSD2 HMT inh 62.9 | AlphaScreen art inactive
CC(C)(C)N(Cc1ccccc1)C(=O)COC(=O)c1ccccc1SCC(=O)N1CCCC1	none
CC(C)OP(=O)(OC(C)C)C(C)NC(=O)Cc1ccccc1 (stereo unspecified)	none
C[n+]1ccc(/C=C/c2ccccc2O)c2ccccc21	NSD2 HMT inh 50.4 | AlphaScreen art inactive
COc1ccc(C)cc1NC(=O)CSc1nc2ccccc2nc1N1CCCC1	none (no result: NSD2 HMT inh)
COc1cccc(C(C(=O)NC2CCCC2)N(C(=O)c2csnn2)C2CC2)c1 (stereo unspecified)	NSD2 HMT inh 99.0 | AlphaScreen art inactive
Cc1ccc2nc(SCC(=O)Nc3nonc3C)[nH]c2c1	none
COc1cc(O)sc1C=Nc1ccc(Cl)cc1Cl	none
O=C(CN1CCN(c2ccccc2F)CC1)c1ccc(O)c(O)c1	NSD2 HMT inh 94.8 | AlphaScreen art inactive
CCC(=O)Nc1cc(C(=O)OCC(=O)c2ccc(Cl)cc2Cl)ccc1C	none (no result: Wnt act)
COC(=O)N/N=C1/C/C(=N\NC(=O)OC)c2ccccc21	NSD2 HMT inh 96.9 (no result: Wnt act) | AlphaScreen art inactive
O=C(NC1CCCC(C(F)(F)F)C1)c1ccc([N+](=O)[O-])o1 (stereo unspecified)	MITF TRPM1 inh 66, N-glyco inh 29
CCc1nc2ccc(C(=O)N3CCN(S(=O)(=O)CC)CC3)cn2c1N(C)Cc1cccs1	none (no result: MITF TRPM1 HTS, PfHsp90 yeast 2, MITF TRPM1 inh)
COc1ccc(-c2c[n+]3c(n2-c2ccccc2)CCCCC3)cc1	none
O=C(COc1cc(Cl)ccc1Cl)Nc1ccc2c(c1)CCC2	none
COc1ccc(C(=O)Nc2cccc3c2CCCC3)c(OC)c1	Wnt act 36.4 (no result: MITF TRPM1 HTS, PfHsp90 yeast 2, MITF TRPM1 inh)
CCC[n+]1c(C)sc2c3c(ccc21)CCCC3	MITF TRPM1 inh 67.4 (no result: NSD2 HMT inh, Wnt act)
CCOc1ccc(NS(=O)(=O)c2ccc(C(=O)NCCN3CCOCC3)cc2)cc1	none
O=C(N/N=C/c1ccc(-c2ccccc2[N+](=O)[O-])o1)c1cncc(Br)c1	none
CC1CN(C(=O)COC(=O)/C=C/c2ccccc2)CC(C)O1 (stereo unspecified)	NSD2 HMT inh 60.8 (no result: MITF TRPM1 HTS, PfHsp90 yeast 2, MITF TRPM1 inh) | AlphaScreen art inactive
CCCCCCc1c(O)nc(SCCN(C)C)[nH]c1=O	none (no result: NSD2 HMT inh)
CCOc1cccc(=O)c2c(C)n(Cc3ccccc3)c(C)c12	none
CCOc1ccccc1N1CCN(C/C=C/c2ccc(N(C)C)cc2)CC1	NSD2 HMT inh 68.9 (no result: Wnt act) | AlphaScreen art 9.17µM
CC(=O)c1ccc(NC2=C(N3CCOCC3)C(=O)c3ccccc3C2=O)cc1	none (no result: NSD2 HMT inh, Wnt act)
CCN(CC)CCNC(=O)c1c(C)[nH]c(/C=C2\C(=O)Nc3ccc(F)cc32)c1C	NSD2 HMT inh 50.5 (no result: MITF TRPM1 HTS, PfHsp90 yeast 2, MITF TRPM1 inh, N-glyco inh, Wnt act) | AlphaScreen art inactive
CC1=C(C#N)c2nc(N)c(C#N)c(C)c2/C1=C\c1ccc(-c2ccccc2C(=O)O)o1	NSD2 HMT inh 81.9 | AlphaScreen art inactive
CC(C)CN(CCNC(=O)CN1C(=O)COc2ccc(S(=O)(=O)N3CCOCC3)cc21)CC(C)C	none
